# Results: PubChem BioAssay
# Active and inactive are the calls of the source.
# Key:
# [1] = test system: Human papillomavirus type 1a protein E7 (residues 44-93); test: small molecules binding HPV E7 44-93 – biochemical, small-molecule microarray, residues 44-93, 635 nm fluorescence, primary screen (AID 1108); settings: fluorescence 635 nm, higher = more signal;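 also: E7 fragment applied at 1 µg/mL in TBST for 1 h at 4 C; score combines spot fluorescence with its signal to noise ratio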
# [2] = hepatitis C replication reporter changes, two-sided – Huh7 cells, luciferase reporter, HCV replication inhibitor project, primary screen (AID 1109); settings: Huh7 HCV replicon luciferase reporter, 48 h; higher = more signal;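 also: huh7 hepatoma cells harbouring a luciferase neomycin HCV replicon reporter; luciferase luminescence as measure of HCV replicon replication; test concentration not given here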
# [3] = target: Left-right determination factor 2 (Homo sapiens) (UniProt O00292); test: small molecules binding LEFTY2 protein – biochemical, small-molecule microarray, 635 nm fluorescence scan, primary screen (AID 1110); settings: higher = more signal
# [4] = target: Calmodulin-1 (Homo sapiens) (UniProt P0DP23); test: small molecules binding calmodulin-1 with EGTA – biochemical, small-molecule microarray, Cy5-labelled CALM1, profiling panel (AID 1111); settings: Cy5-CALM1 binding fluorescence, higher = more signal;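 also: labelled calmodulin applied in Tris saline Tween buffer holding calcium plus EGTA and DTT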
# [5] = target: Calmodulin-1 (Homo sapiens) (UniProt P0DP23); test: small molecules binding Ca-loaded calmodulin-1 – biochemical, small-molecule microarray, Cy5-labelled CALM1, plus calcium, artefact control for SMM control-protein annotation, profiling panel (AID 1112); settings: Cy5-CALM1 binding fluorescence, higher = more signal;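 also: score merges spot fluorescence with signal to noise from triplicate slides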
# [6] = probe aWnt5a binding to arrayed compounds – biochemical, biotinylated probe, 635/667 nm fluorescence, primary screen (AID 1113); settings: small-molecule microarray, higher = more signal;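 also: score merges 667 nm fluorescence intensity with signal-to-noise per printed feature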
# [7] = probe aShh binding to arrayed compounds – biochemical, biotinylated probe, 635/667 nm fluorescence, primary screen (AID 1114); settings: small-molecule microarray, higher = more signal;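 also: probe is biotin-labelled aShh protein from a stem cell growth factor screen; measures binding of labelled protein to compounds printed on the slide; score merges feature fluorescence at 667 nm with signal-to-noise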
# [8] = probe aNog binding to arrayed compounds – biochemical, biotinylated probe, 635/667 nm fluorescence, primary screen (AID 1115); settings: small-molecule microarray, higher = more signal;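 also: probe is biotinylated aNog protein used at 0.15 µg/mL for 1 h at 4 C; z-score combines 667 nm fluorescence of each spot with its signal to noise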
# [9] = target: Torsin-1A-interacting protein 1 (Homo sapiens) (UniProt Q5JTV8); test: compound microarray binding of lysate hLAP1 – cell lysate, small-molecule microarray, COS7 lysate, 635/667 nm fluorescence, primary screen (AID 1116); settings: 635 nm fluorescence, higher = more signal
# [10] = target: Alpha-bungarotoxin (Bungarus multicinctus) (UniProt P60615); test: compounds binding labelled alpha-BTX control protein – biochemical, small-molecule microarray, Alexa647 label, 635/667 nm fluorescence, artefact control for SMM control protein annotation, profiling panel (AID 1117); settings: alpha-BTX-A647 binding fluorescence, higher = more signal
# Albumin (Bos taurus) = Albumin (Bos taurus) (UniProt P02769); test: compounds binding labelled BSA control protein – biochemical, small-molecule microarray, Alexa647 label, 635/667 nm fluorescence, artefact control for SMM control protein annotation, profiling panel (AID 1118); settings: BSA-A647 binding, fluorescence 635 nm, higher = more signal;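 also: score merges 667 nm emission intensity and signal-to-noise per printed compound spot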
# [11] = probe aXIP binding to arrayed compounds – biochemical, NeuroSMM set, 635/667 nm fluorescence, primary screen (AID 1119); settings: small-molecule microarray, higher = more signal, called active from +8 up or from −8 down;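 also: probe is the protein aXip251-270 applied at 1 µg/mL to compound-printed slides; binding of probe to printed compounds measured as 667 nm fluorescence plus signal to noise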
# [12] = probe aNOTCH3 binding on compound microarray – biochemical, small-molecule microarray, 635/667 nm fluorescence, primary screen (AID 1120); settings: higher = more signal;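 also: probe is a biotin-tagged antibody raised against NOTCH3 rather than NOTCH3 protein; score merges spot fluorescence near 667 nm with spot signal to noise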
# [13] = probe aNOTCH2 binding on compound microarray – biochemical, small-molecule microarray, 635/667 nm fluorescence, primary screen (AID 1121); settings: higher = more signal;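 also: score merges feature fluorescence read at 667 nm with its signal to noise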
# [14] = target: Carbonic anhydrase 2 (Homo sapiens) (UniProt P00918); test: compounds binding carbonic anhydrase 2 – biochemical, small-molecule microarray, Alexa647-labelled CAII, profiling panel (AID 1122); settings: CAII-A647 binding fluorescence, higher = more signal
# [15] = COS7 lysate on small-molecule microarray, probe aHis, 635 nm (AID 1123); settings: COS7 cell lysate, fluorescence, higher = more signal;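 also: z-score combines 667nm fluorescence intensity with signal-to-noise per printed compound spot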
# [16] = probe aLAP1 signal on lysate-treated microarray – cell lysate, small-molecule microarray, COS7 lysate, primary screen (AID 1124); settings: probe aLAP1, fluorescence, higher = more signal;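 also: lysate comes from COS7 cells expressing LAP1 and is applied at 0.3 µg/mL; score merges spot fluorescence near 667 nm with signal-to-noise over triplicate slides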
# Sam68 (KHDRBS1) = test: compounds binding KHDRBS1 protein – biochemical, small-molecule microarray, 635 nm fluorescence, primary screen (AID 1125); settings: higher = more signal;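 also: score merges 667 nm channel intensity with signal to noise over triplicate slides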
# [17] = test system: Chordin-like protein 2 (CHRDL2); test: compounds binding chordin-like 2 – biochemical, small-molecule microarray, 635 nm fluorescence, primary screen (AID 1126); settings: fluorescence 635 nm, higher = more signal;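 also: printed compound slides probed with Chrdl2 protein at 4 µg/mL for 1 h at 4 C; score merges 667 nm emission intensity with signal to noise over three replicate slides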
# [18] = target: Concanavalin-A (Canavalia ensiformis) (UniProt P02866); test: compounds binding concanavalin A lectin – biochemical, small-molecule microarray, Alexa647 label, 635 nm, artefact control for SMM control protein annotation, primary screen (AID 1127); settings: ConA-A647 binding fluorescence, higher = more signal;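 also: z combines 667 nm emission intensity with signal-to-noise across three replicate slides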
# Chain of Concanavalin-A (Canavalia ensiformis) (P02866 whole entry, looked up): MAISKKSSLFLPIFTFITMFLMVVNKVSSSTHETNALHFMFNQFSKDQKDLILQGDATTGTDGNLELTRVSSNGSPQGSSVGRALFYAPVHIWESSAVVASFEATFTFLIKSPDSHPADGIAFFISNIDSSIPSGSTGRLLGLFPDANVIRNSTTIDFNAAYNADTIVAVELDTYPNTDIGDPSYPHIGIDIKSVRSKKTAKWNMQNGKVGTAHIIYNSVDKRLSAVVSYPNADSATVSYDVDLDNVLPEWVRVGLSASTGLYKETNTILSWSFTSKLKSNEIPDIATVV
# Chain of Left-right determination factor 2 (Homo sapiens) (O00292 whole entry, looked up): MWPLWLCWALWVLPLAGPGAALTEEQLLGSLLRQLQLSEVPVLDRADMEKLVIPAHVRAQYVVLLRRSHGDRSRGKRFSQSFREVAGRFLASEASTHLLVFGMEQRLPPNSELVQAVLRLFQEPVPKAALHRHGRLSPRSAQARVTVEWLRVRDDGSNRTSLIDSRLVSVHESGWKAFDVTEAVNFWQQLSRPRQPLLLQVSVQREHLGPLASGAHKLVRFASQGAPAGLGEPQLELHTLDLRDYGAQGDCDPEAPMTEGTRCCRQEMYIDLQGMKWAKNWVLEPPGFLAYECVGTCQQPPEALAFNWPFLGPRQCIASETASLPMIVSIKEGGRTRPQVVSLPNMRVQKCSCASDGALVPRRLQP
# Chain of Torsin-1A-interacting protein 1 (Homo sapiens) (Q5JTV8 whole entry, looked up): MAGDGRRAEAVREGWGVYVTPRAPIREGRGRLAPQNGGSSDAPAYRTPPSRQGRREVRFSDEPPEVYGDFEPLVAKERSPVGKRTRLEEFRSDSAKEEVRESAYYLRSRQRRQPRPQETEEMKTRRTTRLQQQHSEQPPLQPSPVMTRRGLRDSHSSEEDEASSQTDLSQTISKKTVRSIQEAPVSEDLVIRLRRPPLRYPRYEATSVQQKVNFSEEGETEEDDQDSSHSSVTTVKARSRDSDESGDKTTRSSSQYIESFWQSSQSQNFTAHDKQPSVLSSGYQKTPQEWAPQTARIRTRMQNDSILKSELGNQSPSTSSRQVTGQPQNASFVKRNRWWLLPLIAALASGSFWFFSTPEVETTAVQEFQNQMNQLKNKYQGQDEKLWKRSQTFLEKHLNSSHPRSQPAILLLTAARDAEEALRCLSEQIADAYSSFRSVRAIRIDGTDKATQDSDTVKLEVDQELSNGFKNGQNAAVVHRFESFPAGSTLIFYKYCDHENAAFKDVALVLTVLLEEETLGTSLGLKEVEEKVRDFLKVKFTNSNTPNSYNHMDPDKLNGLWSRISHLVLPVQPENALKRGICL
# Chain of Alpha-bungarotoxin (Bungarus multicinctus) (P60615 whole entry, looked up): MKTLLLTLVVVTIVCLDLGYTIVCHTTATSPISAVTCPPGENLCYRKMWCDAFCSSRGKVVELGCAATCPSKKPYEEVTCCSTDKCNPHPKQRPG
# Chain of Albumin (Bos taurus) (P02769 whole entry, looked up): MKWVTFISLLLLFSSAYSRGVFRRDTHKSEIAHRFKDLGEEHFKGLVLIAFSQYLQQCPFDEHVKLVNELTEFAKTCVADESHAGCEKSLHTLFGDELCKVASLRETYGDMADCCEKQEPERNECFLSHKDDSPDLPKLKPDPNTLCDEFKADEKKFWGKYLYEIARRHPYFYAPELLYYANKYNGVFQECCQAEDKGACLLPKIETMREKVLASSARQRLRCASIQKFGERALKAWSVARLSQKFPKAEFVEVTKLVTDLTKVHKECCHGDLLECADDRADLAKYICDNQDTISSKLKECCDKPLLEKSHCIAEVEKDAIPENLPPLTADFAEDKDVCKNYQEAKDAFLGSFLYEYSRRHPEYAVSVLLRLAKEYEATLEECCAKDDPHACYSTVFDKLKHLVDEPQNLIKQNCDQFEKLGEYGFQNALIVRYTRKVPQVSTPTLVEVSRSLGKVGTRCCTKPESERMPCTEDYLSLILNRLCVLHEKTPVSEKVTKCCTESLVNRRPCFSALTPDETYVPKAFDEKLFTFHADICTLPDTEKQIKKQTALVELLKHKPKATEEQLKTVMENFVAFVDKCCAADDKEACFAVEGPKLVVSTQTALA
SMILES,composite z-score [1],z-score [2],composite z-score [3],composite z-score [4],composite z-score [5],composite z-score [6],composite z-score [7],composite z-score [8],composite z-score [9],composite z-score [10],composite z-score (Albumin (Bos taurus)),composite Z-score [11],composite z-score [12],composite z-score [13],composite z-score [14],composite z-score [15],composite z-score [16],composite z-score (Sam68 (KHDRBS1)),composite z-score [17],composite z-score [18]
NC(=O)NCC#Cc1ccc2c(c1)[C@]1(C(=O)N2)[C@H](C(=O)O)[C@H]2C(=O)O[C@H](c3ccccc3)[C@H](c3ccccc3)N2[C@@H]1c1ccc(OCCO)cc1,1.05,-0.327,-0.288,0.382,0.117,0.0077,0.13,-0.265,0.324,2.01,0.351,-0.131 (inactive),-0.161,-0.143,0.355,0.822,0.613,1.27,0.241,0.962
CCOC(=O)C1=CC[C@@H](c2cccc(Cl)c2)N(S(=O)(=O)c2ccc(C)cc2)C1,0.412,-1.76,-0.326,1.06,0.573,-0.232,-0.0035,0.424,2.68,0.703,0.839,-0.659 (inactive),-0.0661,-0.0488,0.685,2.15,0.568,0.674,0.0917,0.721
O=C1N(Cc2ccccc2)c2ccccc2[C@@H]2OC(c3ccc(OCCCO)cc3)=N[C@]12Cc1ccccc1,1.45,-2.69,0.0601,1.05,-0.338,0.0037,0.138,0.0705,0.685,0.807,-0.34,-0.296 (inactive),-0.0362,-0.0146,0.607,2.23,-0.327,1.3,0.29,1.11
CC(C)C(=C=CC[C@H](O)c1cccc(OCCO)c1)C[C@H](O)c1cc(Cl)cc(Cl)c1O,0.851,-0.583,0.155,-0.0005,-0.698,-0.126,0.23,0.0083,0.488,0.986,0.773,-0.0673 (inactive),0.0916,-0.154,0.374,1.14,0.0431,0.801,-0.331,0.943
COC(=O)c1cn(C[C@@H](Cc2ccccc2)NC(=O)N[C@H](CO)CCc2oc(C(C)=O)c(C(=O)OC)c2C(=O)OC)nn1,0.303,-0.407,0.993,-0.335,-0.616,0.02,-0.283,-0.0789,0.862,0.177,-0.0181,0.055 (inactive),0.134,-0.128,0.182,0.5,0.421,1.01,1.15,0.299
O=C1NC(=O)C2C1C=CC(C(O)c1ccco1)N2Nc1ccccn1 (stereo not given),-0.45,0.314,-0.111,-0.334,-0.0734,-0.2,0.111,-0.295,0.38,0.0104,-0.176,0.0674 (inactive),-0.133,-0.0567,0.713,0.0264,0.861,0.14,0.146,-0.0501
CCCCCCc1nc(C2CC2)cc2c1[Si](C(C)C)(C(C)C)OC2,-1.03,-0.622,-0.53,0.208,0.0599,-0.184,-0.214,-0.0784,-0.476,-0.221,-0.858,0.289 (inactive),-0.197,-0.176,-0.513,-0.535,-0.0031,-0.826,-0.463,-0.334
O=C(NCc1ccccc1)[C@@H]1c2ccccc2C(=O)N(Cc2ccccc2C(F)(F)F)[C@H]1c1ccc(CO)cc1,0.966,0.129,-0.948,-0.526,-0.317,-0.252,-0.419,-0.383,-0.934,-0.166,-0.0228,-0.683 (inactive),-0.232,-0.13,0.759,0.829,2.63,0.227,-1.2,0.612
CCCCC=C[C@@H](NC(=O)c1ccc(-c2ccccc2)cc1)c1ccccc1,1.31,-2.21,0.184,0.107,0.506,0.123,0.934,0.964,1.11,0.401,0.43,0.516 (inactive),0.112,0.0065,0.641,1.08,1.01,1.07,-0.309,0.933
[N-]=[N+]=Nc1ccccc1C[C@]1(C(=O)N2CCOCC2)N=C(c2ccc(OCCCO)cc2)O[C@H]1c1ccccc1,1.04,-1.81,0.444,1.17,0.173,0.104,-0.153,0.347,1.18,1.31,0.806,0.339 (inactive),-0.0902,-0.204,0.627,1.99,0.221,1.36,0.764,1.15
COc1cc2c(cc1O)C(C)N(Cc1ccc([N+](=O)[O-])o1)CC2 (stereo not given),1.28,-0.616,0.0215,2.21,1.21,0.138,-0.153,-0.335,0.961,1.95,0.831,0.0948 (inactive),0.348,0.0746,0.512,0.68,1.57,1.33,-0.622,1.17
O=C1O[C@@H](c2ccccc2)[C@@H](c2ccccc2)N2[C@@H](c3ccccc3OCCO)[C@]3(C(=O)Nc4ccc(C#CCCO)cc43)[C@@H](C(=O)N3CCCCCCC3)[C@H]12,1.51,-1.74,1.82,3.18,1.89,1.64,3.42,3.79,5.67,4.61,0.366,10.6 (active),2.26,1.23,0.972,5.27,1.6,1.3,1.72,1.2
COC(=O)[C@@]1(Cc2ccccc2)[C@H]2c3cc(C(=O)N(C)C)n(Cc4c(CO)[nH]cc(C)c4=O)c3C[C@H]2CN1C(=O)c1ccccc1,-0.0355,-0.898,-0.0086,0.278,0.0907,0.108,0.061,1.05,0.37,0.218,0.96,0.546 (inactive),0.163,-0.0351,0.777,1.35,-0.056,0.432,-0.26,0.295
C=CCN1Cc2ccccc2[C@H]2OC(c3ccc(OCCCO)cc3)=N[C@@]2(CC=C)C1=O,1.46,-1.74,0.725,3.19,1.43,-0.0478,0.14,-0.44,-0.0689,1.36,-0.405,0.911 (inactive),0.133,0.007,0.418,2.78,0.373,1.31,1.39,0.85
CC(C)C[C@@H]1NC(=O)[C@@H]2C[C@H](C(=O)NCCCCN(C)C)[C@H](c3cccc(OCCO)c3)N2C1=O,0.314,-0.138,-0.113,0.0053,-0.0276,-0.221,-0.138,-0.313,-0.249,-0.555,0.434,0.157 (inactive),-0.245,-0.132,0.466,1.63,0.613,0.505,0.175,0.129
COC(=O)[C@@]1(Cc2ccccc2)[C@H]2c3cc(C(=O)N(C)C)n(CCc4ccc(O)c(OC)c4)c3C[C@H]2CN1C(=O)c1ccccc1,0.351,-0.261,0.38,0.89,-0.136,0.583,1.49,0.974,0.279,0.19,0.374,-0.372 (inactive),0.742,0.401,0.126,0.316,0.638,0.169,0.314,0.151
O=C(NCC(F)(F)F)[C@@H]1c2ccccc2C(=O)N(Cc2ccccc2C(F)(F)F)[C@H]1c1ccc(CO)cc1,-0.315,-0.941,-1.02,0.0216,0.792,-0.276,0.0044,-0.101,-0.121,-0.695,0.0104,1.89 (inactive),-0.0824,0.0667,0.758,0.891,0.234,0.163,-0.572,-0.104
COCCOC(=O)N1C(=O)[C@@]2(c3cc(C#Cc4ccc(OC)cc4)ccc31)[C@H](C(=O)Nc1nc3ccccc3s1)[C@H]1C(=O)O[C@H](c3ccccc3)[C@H](c3ccccc3)N1[C@@H]2c1ccc(OCCO)cc1,1.17,-2.19,0.785,0.762,-0.621,-0.0704,-0.223,-0.268,0.179,1,-0.0497,0.308 (inactive),0.0493,-0.0539,0.458,0.757,-0.38,1.31,0.68,1.16
CC(c1ccccc1)C(O)C1C=CC2C(=O)N(c3ccccc3)C(=O)C2N1Nc1ccc([N+](=O)[O-])cc1 (stereo not given),1.46,-0.0504,0.365,0.93,0.328,-0.001,-0.0146,0.457,0.464,1.53,0.903,-0.122 (inactive),0.158,-0.0211,0.526,2.95,0.0001,1.05,-0.661,1.12
CN(C)C(=O)[C@@]1(Cc2ccccc2CN=[N+]=[N-])N=C(c2ccc(OCCCO)cc2)O[C@H]1c1ccccc1CN=[N+]=[N-],1.27,-2.63,-0.462,1.69,1,0.0655,0.551,0.771,1.56,1.11,0.936,0.608 (inactive),0.602,0.202,0.703,2.79,0.15,0.873,-0.103,1.07
CC(=O)NCCCC[C@@H]1NC(=O)[C@H]2C[C@@H](C(=O)NCCCC[N+](C)(C)C)[C@@H](c3cccc(OCCO)c3)N2C1=O,-0.194,-1.08,1.47,-2.42,-1.62,0.027,0.0121,-0.122,1.04,0.604,-1.1,2.16 (inactive),0.204,-0.0974,0.704,1.75,1.16,0.719,1.49,1.1
